Only some compounds are listed: those with a hit (about 1.5% of all), similar ones and a draw of the others.
HUVEC tox IL1B = cytotoxicity in IL-1B stimulated HUVEC, primary screen, cytotoxicity control for IL-1B NFkB translocation project, imaging, Hoechst nuclear count, IL-1B stimulus. cell count reduction, % at 2 µM. AID 845, 2007. HUVEC cell count loss. 0.41% of 94,000 active;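 active = cell count reduction more than 3 SD above the screen-wide mean, cut at about 70% in these data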
VCAM1 TNFa inh = inhibitors of TNFa-induced VCAM1 expression, primary screen, imaging, HUVEC, TNFa stimulus, immunofluorescence; inhibition, % at 2 µM; HUVEC TNFa-induced VCAM-1 immunofluorescence, high-content imaging; 0.48% of 95,000 active;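 active = inhibition above the batch mean plus 3 SD, with images confirmed as a hit by eye, cut at about 37% in these data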
IL1B NFkB pot = enhancers of NFkB p65 translocation in HUVEC – imaging, IL-1B stimulus, high-content imaging, primary screen; AID 819, 2007; 0.3% of 94,000 active; HUVEC IL-1B NFkB p65 nuclear translocation imaging; activation, % at 2 µM;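 active = activation above 40%, about the mean plus 3 SD, also judged a hit on visual image review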;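 note: percent activation is computed from the nuclear over cytoplasmic p65 intensity ratio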
HUVEC tox TNFa = cytotoxicity in TNFa-stimulated HUVEC, primary screen, cytotoxicity control for VCAM1 expression modulator project, imaging, Hoechst nuclei count. HUVEC TNFalpha-stimulated, Hoechst cell count. cell count reduction, % at 2 µM. 0.17% of 93,000 active. AID 848, 2007;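 active = cell count reduction exceeding the screen mean by over 5 SD, scaled to untreated wells per plate, cut at about 78% in these data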;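 note: cells counted after 24 h of TNF alpha exposure following the 1 h pretreatment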
IL1B NFkB inh = inhibitors of IL-1B driven NFkB p65 nuclear import, primary screen, imaging, HUVEC, IL-1B stimulus, high-content imaging. HUVEC IL-1B NFkB p65 nuclear translocation imaging. inhibition, % at 2 µM. 0.43% of 94,000 active;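 active = inhibition above about 30% together with a positive call from visual inspection of the well image, limit read from the data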;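 note: nuclear over cytoplasmic p65 intensity ratio measured by imaging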
Large screens that a line does not name were inactive.

CCCc1cc(=O)n2c([nH]c3ccccc32)c1C#N	IL1B NFkB inh 36
O=[N+]([O-])c1cnccc1Nc1ccc(F)cc1	VCAM1 TNFa inh 53.3, HUVEC tox TNFa 94.4
COC(=O)c1cc(OC)c(OC)cc1NC(=S)N1CCN(C)CC1	HUVEC tox IL1B 73
Cc1csc(Sc2nc3c(c(=O)[nH]c(=O)n3C)n2Cc2ccccc2Cl)n1	IL1B NFkB inh 31
CC(=O)N1CCN(c2cc(N3CCc4ccccc4C3)c(F)cc2[N+](=O)[O-])CC1	none
N=C1C(c2nc3ccccc3s2)=C(O)CN1Cc1ccco1	VCAM1 TNFa inh 96
CNC(=O)C1CCC(=O)N1Cc1ccccc1Cl (configuration not stated)	none
NS(=O)(=O)c1ccc(NC(=O)CSc2nnc(-c3cnccn3)n2-c2ccccc2)cc1	none
CCN(c1cccc(C)c1)S(=O)(=O)c1cnc[nH]1	none
Cn1c(=O)oc2cc(S(=O)(=O)N3CCC(C(=O)NCC4COc5ccccc5O4)CC3)ccc21 (configuration not stated)	none
Cc1nc(NC(C)C)c2oc3ccccc3c2n1	VCAM1 TNFa inh 77.6, HUVEC tox TNFa 90.6
COC(=O)c1c(-c2ccccc2)csc1NC(=O)CSc1ncnc2sc(C)c(C)c12	HUVEC tox IL1B 89
C#CC1CN(Cc2ccccc2)CC(C#C)N1C (configuration not stated)	none
CC1CCN(c2nc3ccccc3nc2C(C#N)C(=O)OC2CCCCC2)CC1 (configuration not stated)	HUVEC tox IL1B 92, IL1B NFkB inh 97
Cc1ccc(/C(O)=C2/C(=O)C(=O)OC2c2ccc(Cl)cc2)cc1 (configuration not stated)	none
COc1cc(C2C(C(C)=O)=C(O)C(=O)N2CCc2ccc(OC)c(OC)c2)ccc1O (configuration not stated)	none
O=C(NCc1ccccc1)Oc1cccc(Cl)c1	IL1B NFkB pot 42
Clc1ccc(OCc2nn3c(-c4ccncc4)nnc3s2)cc1	IL1B NFkB pot 46
Cc1ccc(OC(C)c2nnc(N)s2)cc1Cl (configuration not stated)	HUVEC tox IL1B 92, IL1B NFkB inh 97
COc1ccc(OC)c(C(=O)N2CCC(C(=O)c3ccc(F)cc3)CC2)c1	none
CC(=O)N1CCc2cc(S(=O)(=O)CCC(=O)N3CCN(C(=O)c4ccco4)CC3)ccc21	HUVEC tox IL1B 86
COc1ccccc1C(=O)Nc1ccc2c(c1)nc(CN1CCN(C(C)=O)CC1)n2C	VCAM1 TNFa inh 90
O=C(CSc1ccc2ccccc2c1)Nn1cnnc1	IL1B NFkB pot 50
CCOC(=O)N1CCC(NC(=O)c2cc(C(=O)NC3CCCC3)ccc2CO)CC1	IL1B NFkB inh 61
COC(=O)CSc1nnc(-c2ccc(S(=O)(=O)NCc3cccs3)cc2)o1	IL1B NFkB pot 45
CN1CCN(Cc2cc(=O)oc3cc4c(cc23)CCC4)CC1	IL1B NFkB pot 41
O=C1OC(c2ccccc2)/C(=C(/O)c2ccc(Cl)cc2)C1=O (configuration not stated)	IL1B NFkB inh 38
CCCCNC(=O)CCn1nc(-c2ccccc2)ccc1=O	IL1B NFkB pot 53
O=C(NCc1ccccn1)NC12CC3CC(CC(C3)C1)C2	HUVEC tox IL1B 89, IL1B NFkB inh 95
COc1ccc(S(=O)(=O)Nc2nc3ccccc3s2)cc1OC	none (no result: HUVEC tox IL1B, IL1B NFkB pot, IL1B NFkB inh)
CCOC(=O)N1CCC(NC(=O)C2CCN(C(=O)N3CC(C)Oc4ccc(C)cc43)CC2)CC1 (configuration not stated)	IL1B NFkB inh 50
O=[N+]([O-])c1cccc(/C=N/n2c(COc3ccccc3)n[nH]c2=S)c1	none
Cc1ccc(C2=[N+]([O-])C3(CCCCC/C3=N\NC(N)=S)N(O)C2(C)C)o1 (configuration not stated)	none (no result: HUVEC tox TNFa)
CC(C)CCN1CC(C(=O)N2CCN(c3ccc(F)cc3)CC2)CC1=O (configuration not stated)	HUVEC tox IL1B 76
O=[N+]([O-])c1ccc(/C=N/n2c(COc3ccccc3)n[nH]c2=S)cc1	VCAM1 TNFa inh 43
CCCCC(=O)Nc1cccc(NC(=O)c2ccccc2Br)c1	none
O=C(c1ccc(N2CCCC2=O)cc1)N1CCN(c2ccccc2)CC1	IL1B NFkB pot 44 (no result: VCAM1 TNFa inh, HUVEC tox TNFa)
CCC(=O)N1CCc2cc(S(=O)(=O)Nc3ccc4c(c3)OCCO4)ccc21	none
Cn1c(=O)oc2cc(S(=O)(=O)Nc3ccc4c(c3)OCCO4)ccc21	HUVEC tox IL1B 91.9, IL1B NFkB inh 97.7
COc1ccc(C2C(C#N)=C(C)NC3=C2C(=O)c2ccccc23)cc1 (configuration not stated)	none (no result: HUVEC tox IL1B, IL1B NFkB pot, IL1B NFkB inh)
O=C(CCCCn1c(=O)[nH]c2ccsc2c1=O)NCc1cccnc1	none
COc1ccc(C(C)n2c(C)c3c(C)nnc(C)c3c2C)cc1 (configuration not stated)	IL1B NFkB inh 41
Cc1cc(NS(=O)(=O)c2ccc(NC(=O)COc3ccc(Cl)cc3)cc2)no1	HUVEC tox IL1B 88, IL1B NFkB inh 99 (no result: HUVEC tox TNFa)
O=C(c1ccc(N2CCCC2=O)cc1)N1CCCCCC1	none
C/C(Cl)=C\Cn1c(NCCCn2ccnc2)nc2c1c(=O)n(C)c(=O)n2C	VCAM1 TNFa inh 88, HUVEC tox TNFa 89
CCCc1sc(N/N=C/c2ccccn2)nc1-c1ccc(Br)cc1	VCAM1 TNFa inh 94
CCOC(=O)c1nnc2c(Br)c(-c3ccccc3)nn2c1C	none
O=C(c1ccsc1)N1CCN(C(=O)c2cccs2)CC1	HUVEC tox IL1B 78.4
Cc1cc(OCc2ccc(F)cc2)nc(-c2ccccc2O)n1	VCAM1 TNFa inh 95, HUVEC tox TNFa 80
O=C(NCNC(=O)c1ccccc1)c1ccccc1	HUVEC tox IL1B 80.9
NC(=O)c1c(NC(=O)Cc2cccs2)sc2c1CCC2	VCAM1 TNFa inh 92.5
COc1cccc(C(=O)Nc2c(C)n[nH]c2C)c1	none
COc1cccc(/C=N/n2c(-c3cccs3)n[nH]c2=S)c1	none
Cn1c(Cn2nnc3ccccc32)nnc1SCC(N)=O	none
CCOC(=O)Nc1ccc(OC)cc1S(=O)(=O)N1CCCCC1	none
COc1ccccc1-c1nnc(SCC(=O)OC(C)C)o1	none
CCCCc1nc(NCC2CCCO2)c(C#N)c2c1COC(C)(C)C2 (configuration not stated)	HUVEC tox IL1B 84
O=C(OCn1ncc(Br)c(Br)c1=O)c1ccccc1Cl	IL1B NFkB inh 65
OCCNCC(O)Cn1ccc2ccccc21 (configuration not stated)	VCAM1 TNFa inh 100 (no result: HUVEC tox TNFa)
Cc1cc(C(=O)NC2CCCc3ccccc32)c(C)o1 (configuration not stated)	none
O=C(NCc1ccco1)c1cc(-c2ccc(Cl)cc2)on1	VCAM1 TNFa inh 79
COc1ccc(OC)c(-c2cn(S(=O)(=O)c3ccccc3)nc2N)c1	none
O=C(CSc1nnc(-c2cccs2)n1-c1ccccc1)N1CCOCC1	none
